Data on 40 molecules can be found in PubChem BioAssay (Tox21).

Unmarked numbers belong to inactive results. Where a call stands in place of a potency, no number is given. Calls of active or inactive are those of the source. Calls come from the whole dose curve; as a rule, active = well fitted activation curve with a large enough effect in the repeat runs; inconclusive = weak or mixed curves; inactive = flat fitted curve, though single readings scatter.

This assay is described as follows: A CellTox Green Cytotoxicity Assay to monitor cytotoxicity in HepG2 cells - 0 hour (AID 1224882). Note: nearly all actives have a fitted effect of over 35% in size. Conditions: CellTox Green fluorescence; series mostly up to 76.8 µM. The text has this:
National Center for Advancing Translational Sciences [NCATS]
NIH Chemical Genomics Center [NCGC]
U.S. Environmental Protection Agency [EPA]
National Institutes of Environmental Health Sciences [NIEHS]
National Toxicology Program [NTP]
Cell-based models are critical for drug discovery. Determining the natural cytotoxic effects resulting from test compounds is an essential research activity. A CellTox Green Cytotoxicity Assay to monitor cytotoxicity in real time of continues cell culture during 40 hours of the compound treatment was used to screen Tox21 10K library compounds in HepG2 cells. CellTox Green Cytotoxicity Assay is a nonlytic, homogeneous, biofluorescent method to measure cytotoxicity in cell culture after experimental manipulation. The assay system uses a proprietary asymmetric cyanine dye that is excluded from viable cells but preferentially stains the dead cell's DNA. […] Viable cells produce no appreciable increases in fluorescence. Therefore, the fluorescence signal produced by the binding interaction with dead cell DNA is proportional to cytotoxicity.
The mixture of HepG2 cell suspension and reagents were dispensed at 600cells/6 ul/well in 1536-well tissue culture treated black solid bottom plates using a Multidrop dispenser. After the assay plates were incubated at a 37 C/5% CO2 incubator for 5 hours, 23 nL of compounds dissolved in DMSO, positive and negative controls was transferred to the assay plate by a pintool work station. The plates were incubated at 37 C for 40 hours. The fluorescence intensity were measured at 0h, 8h, 16h, 24h, 32h and 40h time points using ViewLux plate reader during compound treatment.
Turning to `CC(C)=CC(C)(C)C`, the Potency result was “inactive”.
The same measure, in the same setting: the entry for `CCOC(=O)CC(CC(=O)OCC)(OC(C)=O)C(=O)OCC` is “inactive”.
Turning to `CCOC(=O)OCC/C(SC(=O)OCC)=C(\C)N(C=O)Cc1cnc(C)nc1N`, the Potency result was “inactive”.
The same measure, in the same setting: the same measure for `CCOC(=O)C(C)(C)C`: “inactive”; for `COc1ccc(NS(=O)(=O)c2ccc(N)cc2)nn1`: “inactive”.
Turning to `CC(=O)Nc1ccc(C)cc1`, the Potency result is “inactive”.
On to `Nc1c(NC/C=C\COc2cc(CN3CCCCC3)ccn2)c(=O)c1=O`, for which the cytotoxicity was -10.4% [at 15.8 µM].
As for `CCS(=O)(=O)CCn1c([N+](=O)[O-])cnc1C`, the Potency entry is “inactive”.
For `CCCCC[Si](OCC)(OCC)OCC`, the Potency entry was “inactive”.
Still for that read-out and setting: the same measure for `CCCCCCCC/C=C\CCCCCCCC(=O)OC[C@@H](O)[C@H]1OC[C@H](O)[C@H]1O`: “inactive”; for `CC(C)SCc1ccco1`: “inactive”; for `COC(/C=C(\C)CCC=C(C)C)OC`: “inactive”.
The same measure, in the same setting: the same measure for `C[C@H](CCC(=O)NCC(=O)O)[C@H]1CC[C@H]2[C@@H]3[C@H](O)C[C@@H]4C[C@H](O)CC[C@]4(C)[C@H]3C[C@H](O)[C@]12C`: “inactive”; for `c1ccccc1`: “inactive”; for `CCCCCCCCCCCCCCCCCCN(C)C`: “inactive”.
Same read-out and setting: the same measure for `Nc1cc(C(=O)O)ccc1Cl`: “inactive”; for `CC(=O)c1ccc(OCC(=O)N2CCCCC2)cc1`: “inactive”.
Take `CC(C)CCCCCCOC(=O)C1CCCCC1C(=O)OCCCCCCC(C)C` (stereo not given): the Potency entry is “inactive”.
Turning to `O=C1OC(=O)c2ccccc21`, the Potency result is “inactive”.
Take `CN(C)CCOCCN(C)CCO`: the Potency result is “inactive”.
Turning to `O=C1NC2NC(=O)NC2N1` (stereo not given), the Potency entry is “inactive”.
With `C[N+](C)(C)CC(O)CCl` (stereo not given), the Potency entry is “inactive”.
The same measure, in the same setting: the same measure for `Cc1ccccc1OCC1CO1` (stereo not given): “inactive”; for `O=S1(=O)CCCC1`: “inactive”.
Regarding `Cc1ncc([N+](=O)[O-])n1CC(O)CCl` (stereo not given), the Potency entry is “inactive”.
Same read-out and setting: the entry for `CN(C)CCCNCCC#N` is “inactive”; for `O=c1cc(O)c(Cl)c[nH]1` it is “inactive”.
Regarding `CCCC(C)CC` (stereo not given), the Potency entry is “inactive”.
Take `CC(C)(CO)[C@@H](O)C(=O)NCCCO`: the Potency entry is “inactive”.
As for `COc1ccc(OC)c(NC(=O)CC(C)=O)c1`, the Potency result was “inactive”.
Still for that read-out and setting: the entry for `COc1cc2c(Nc3ccc(Br)cc3F)ncnc2cc1OCC1CCN(C)CC1` is “inactive”.
Still for that read-out and setting: the same measure for `Cc1nc(C)nc(N2C[C@@H](C)N(c3ccnc([C@@H](C)O)n3)[C@@H](C)C2)n1`: “inactive”; for `CC(C)COC(=O)CC(C(=O)OCC(C)C)S(=O)(=O)O` (stereo not given): “inactive”.
Take `CCCCCC1Nc2cc(C(F)(F)F)c(S(N)(=O)=O)cc2S(=O)(=O)N1` (stereo not given): the Potency result was “inactive”.
The same measure, in the same setting: the entry for `O=C(O)C(=O)Nc1cccc(-c2nn[nH]n2)c1` is “inactive”.
On the same count and under the same terms, the entry for `NC(=O)NNC(N)=O` is “inactive”.
Regarding `Cc1cc(C)cc([N+](=O)[O-])c1`, the Potency result is “inactive”.
In the case of `CC(C)CCO`, the Potency entry was “inactive”.
Same read-out and setting: the entry for `C=C(C)[C@@H]1CC[C@@H](C)C[C@@H]1O` is “inactive”.
As for `C=CCCCCCCCCCCC`, the cytotoxicity is 1.75% [at 6.97 µM].
